Compound activity: PubChem BioAssay, SRMLSC
Spn MK inh – S. pneumoniae mevalonate kinase inhibition; purified MK, PK/LDH-coupled NADH absorbance 340 nm; inhibition, % at 10 µM; 0.48% of 65,000 active; AID 555;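 active = ranked among the strongest by inhibition in the single 10 µM screen, a fixed top-ranked set picked for dose follow-up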
Abs 340nm – compounds absorbing at 340 nm; fold change at 10 µM; 65,000 tested, under 10 active; AID 708; compound absorbance at 340 nm, fold over control;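 active = at 10 µM dose, initial 340 nm absorbance at least 2 fold that of control wells; inactive = change under 2 fold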;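 note: initial absorbance extrapolated from kinetic A340 decline of NADH oxidation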
Autofluor 339 – intrinsic fluorescence of library compounds, ex339/em460 – biochemical, MLSMR library, data from DPM-DC assay, artefact control, profiling panel; compound autofluorescence, ex339/em460 nm, NADH buffer; active compounds read high; 1 = no-compound wells, NADH background; fluorescence fold increase at 10 µM; 5.5% of 65,000 active; AID 709;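 active = at 10 µM, mean starting fluorescence two-fold or more over control wells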;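 note: signal is the first read of a kinetic run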
NADH coupling – inhibition of NAD/NADH coupling enzymes, library profiling | AID 774 | coupled PK/LDH NADH assays, four targets | IC50, µM (titrated, usually from 10 µM), without a hit: top-dose inhibition | 0.02% of 65,000 active;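 active = single-dose screening hits from any of four coupled enzyme assays that gave an IC50 when retested across doses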;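 note: the DPM-DC format reads NADH fluorescence rather than 340 nm absorbance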
PMK inhibit – S. pneumoniae PMK inhibition; purified PMK, PK/LDH-coupled NADH absorbance 340 nm; inhibition, % at 10 µM; 0.49% of 65,000 active;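 active = top-ranked compounds by inhibition in the single 10 µM screen, taking a fixed number of the strongest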;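 note: 0% = full reaction with DMSO carrier and 100% = background rate without enzyme reaction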
Spn DPM-DC inh – S. pneumoniae DPM-DC inhibition. 0.49% of 65,000 active. AID 556. calls only at 10 µM. purified DPM-DC, PK/LDH coupled NADH fluorescence;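 active = the 320 compounds with the highest percent inhibition in the single-dose primary screen, excluding strongly autofluorescent ones, cut at about 32% in these data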;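 note: kinetic rate of NADH fluorescence loss reporting ADP formed by the decarboxylase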
* = called active by the depositor; i = inactive; nt = no result shown; + = active, no number. Shown are actives, neighbours in structure and some others; about 6.8% of the full set was active somewhere.

SMILES | Spn MK inh | Abs 340nm | Autofluor 339 | NADH coupling | PMK inhibit | Spn DPM-DC inh
CCOC(=O)c1sc(C)c2c1NC1(CCCCC1)NC2=O | 14.0 | 1.05 | 3.86* | 13.0% | 12.0 | nt
CCOC(=O)c1oc2ccccc2c1NC(=O)COc1ccc(F)cc1 | 8.0 | 1.05 | 3.89* | 16.0% | 15.0 | i
CCc1nc(-c2cc3ccc(C)cc3[nH]c2=O)no1 | 7.0 | 1.11 | 4.48* | 10.0% | 13.0 | nt
COCCCNC(=O)CC(NS(=O)(=O)c1ccc(OC)cc1)c1ccc(OC)cc1 (centres undefined) | 9.0 | 1.08 | 1.08 | 3.0% | 0.0 | i
Cc1ccc2c(c1)N(CC(=O)N1CCc3ccccc3C1)C(=O)CO2 | 0.0 | 0.98 | 1.08 | 4.0% | 12.0 | i
Fc1ccc(-c2cc3nc(-c4ccccc4)cc(N4CCOCC4)n3n2)cc1 | 0.0 | 1.05 | 2.11* | 8.0% | 16.0 | nt
CCc1cc2c(=O)c(-c3nc4ccccc4n3C)c(C)oc2c(CN2CCN(C)CC2)c1O | 6.0 | 1.13 | 3.53* | 17.0% | 5.0 | +
O=C(Nc1nccs1)c1c(O)c2cccc3c2n(c1=O)CCC3 | 6.0 | 1.11 | 1.17 | 3.0% | 3.0 | i
CC1=C(C(=O)OCC2CCCO2)C(c2ccncc2)C2=C(CC(C)(C)CC2=O)N1 (centres undefined) | 2.0 | 1.07 | 2.09* | 1.0% | 0.0 | nt
COc1ccccc1-c1nnc(SCC(=O)N2CCOCC2)o1 | 10.0 | 1.02 | 1.14 | 9.0% | 7.0 | i
COc1nc(-c2ccccc2)ccc1-c1noc(-c2ccccc2)n1 | 1.0 | 1.09 | 1.82 | 2.0% | 6.0 | i
COc1ccc(-c2c(C)oc3c(CN4CCN(CCO)CC4)c(O)ccc3c2=O)cc1OC | 0.0 | 1.15 | 3.85* | 0.0% | 0.0 | nt
CCCOC(=O)C1=C(C)NC2=C(C(=O)CCC2)C1c1cccc(OC)c1OC (centres undefined) | 6.0 | 1.07 | 2.25* | 3.0% | 0.0 | nt
COc1nc(-c2ccc(C)cc2)ccc1-c1noc(-c2ccco2)n1 | 0.0 | 1.08 | 2.36* | 9.0% | 10.0 | i
CCOc1ccccc1NC(=O)c1nc[nH]c1C(=O)Nc1ccccc1OCC | 5.0 | 1.05 | 5.25* | 10.0% | 15.0 | nt
Cn1cccc1C(C(=O)NC1CCCCC1)N(C(=O)Cc1cccs1)c1ccc2c(c1)OCCO2 (centres undefined) | 4.0 | 1.04 | 1.11 | 6.0% | 14.0 | i
CCOC(=O)CN(C(=O)CSc1nnc(-c2ccc(OC)c(OC)c2)o1)c1ccc(F)cc1 | 4.0 | 1 | 1.1 | 2.0% | 1.0 | i
O=C(O)CCc1nn2c3ccccc3nc2n(CCN2CCCCC2)c1=O | 0.0 | 1.02 | 4.42* | 10.0% | 20.0 | nt
CCC(C)N(C(=O)COC(=O)c1[nH]c(C)c(C(C)=O)c1C)C1CCS(=O)(=O)C1 (centres undefined) | 11.0 | 1.03 | 1.12 | 4.0% | 0.0 | i
COc1cc2cc(C(c3nnnn3C3CCCC3)N3CCCCCC3)c(=O)[nH]c2cc1OC (centres undefined) | 8.0 | 1.04 | 1.56 | 4.0% | 11.0 | i
Cc1ccc(C)c(S(=O)(=O)C(C#N)c2nc3ccccc3nc2N2CCCC2)c1 (centres undefined) | 5.0 | 1.04 | 3.37* | 3.0% | 0.0 | nt
CCn1c(SCC(=O)Nc2cccc(C(C)=O)c2)nnc1C(C)C | 0.0 | 1.02 | 1.24 | 35.0% | 16.0 | +
COc1ccc2[nH]c(C(=O)O)c(NS(=O)(=O)c3ccc(OC)c(OC)c3)c2c1 | 4.0 | 1.05 | 2.23* | 14.0% | 11.0 | i
COc1ccc2c(c1)CCc1c(C(=O)N3CCCCCC3)noc1-2 | 0.0 | 1.01 | 1.11 | 5.0% | 16.0 | i
CCCC(=O)Nc1cccc(-c2nc3ccccc3o2)c1 | 5.0 | 1.07 | 1.08 | 2.0% | 2.0 | i
SMILES | Spn MK inh | Abs 340nm | Autofluor 339 | NADH coupling | PMK inhibit | Spn DPM-DC inh
CC(=O)Nc1nc2c(c3c1c(=O)oc1ccccc13)CCCCC2 | 8.0 | 1.04 | 1.24 | 3.0% | 0.0 | i
COc1cc2cc(CN(Cc3nnnn3Cc3ccccc3)CC3CCCO3)c(=O)[nH]c2cc1OC (centres undefined) | 13.0 | 1.08 | 3.26* | 18.0% | 15.0 | i
Cc1nn2c(c1-c1ccccc1)NC1=C(C(=O)CCC1)C2c1cccnc1 (centres undefined) | 0.0 | 1.08 | 3.81* | 6.0% | 11.0 | nt
CCn1nnc(C(=O)O)c1C(=O)O | 10.0 | 0.99 | 1.12 | 3.0% | 0.0 | i
COc1ccc(C2C3=C(CC(C)(C)CC3=O)Nc3c2c(=O)[nH]c2nc(C)nn32)cc1 (centres undefined) | 15.0 | 1.05 | 2.54* | 16.0% | 5.0 | i
O=C(NCc1ccco1)NCC(F)(F)F | 6.0 | 1.02 | 1.09 | 3.0% | 4.0 | i
Cc1cccn2c(=O)c(C=NCc3ccccc3)c(NCCO)nc12 | 12.0 | 1.08 | 3.62* | 16.0% | 9.0 | i
COc1ccc2[nH]c(C(=O)O)c(CCC(=O)O)c2c1 | 7.0 | 1.05 | 2.52* | 10.0% | 5.0 | i
